Hits are enriched below; roughly 3.3% of the tested compounds scored in any of these assays.
SMARCA2 act: SMARCA2 (BRM) function activators, primary screen, cell-based, luminescence, high throughput. MG213 cells, MMTV-luciferase reporter, dexamethasone, overnight. activation, % at 9.1 µM. hit rate 1% among 370,000. AID 652017, 2013; in the data active means activation above about 7.8%;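 further: 0% = vehicle wells and 100% = reference activator wells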
697 NFkB inh: inhibitors of PMA/ionomycin-induced NF-kB reporter, 697 cells, primary screen, B-cell NF-kB inhibitor project, cell-based, luminescence, uHTS; 697 B-cell NF-kB luciferase reporter, 16 h; inhibition, % at 4 µM; hit rate 0.33% among 330,000; in the data active means inhibition above about 35%
Gli-Sufu antag: Gli-Sufu pathway antagonists, primary screen, luciferase luminescence, Sufu-KO-LIGHT cells, uHTS. Sufu-KO-LIGHT fibroblasts, Gli luciferase reporter luminescence. inhibition, % at 5 µM. hit rate 0.74% among 340,000;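 active means inhibition above about 55%, limit read from the data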;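 further: 0% = DMSO-treated cells and 100% = wells with medium but no cells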
Jurkat NFkB inh: inhibitors of induced NF-kB luciferase reporter, primary screen, TCR NF-kB activation inhibitor project, cell-based, luminescence, uHTS. Jurkat, PMA/ionomycin-induced NF-kB luciferase reporter. inhibition, % at 4 µM. hit rate 0.53% among 330,000. AID 435003, 2010; in the data active means inhibition above about 50%
esBAF inh: Bmi1 luciferase reporter increase in mESCs, primary screen, esBAF inhibitor project, mouse ES cells, Bmi1 luciferase knock-in, single point. AID 602393, 2012. 24 h; 100% = twice the neutral-well signal. hit rate 2% among 350,000. reporter increase, % at 12.5 µM; in the data active means activation above about 40%;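 further: 0% = median of the plate's neutral control wells and 100% = double that signal; a rise in the Bmi1 reporter signal indicates esBAF inhibition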
SMARCA2 act conf: SMARCA2 (BRM) function activators, confirmation, cell-based, luminescence, triplicate; shares compounds with SMARCA2 act; hit rate 30% among 3,500; MG213 cells, MMTV-luciferase with dexamethasone, overnight; MG213 cells expressing E1A, Rb sequestered; DMSO wells 0%, reference activator 100%; activation, % at 9.1 µM;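 active means activation above its plate's cutoff, the mean activation of tested wells plus 3 SD, cut at about 7.9% in these data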
VP16 Luc act: GAL4-VP16 luciferase reporter activation, counter-screen for SMARCA2 (BRM) activator project, cell-based, pG5luc, luminescence, high throughput; activation, % at 9.1 µM; shares compounds with SMARCA2 act; HEK293 GAL4-VP16 pG5luc reporter; scaled: DMSO wells 0%, SAHA wells 100%; AID 686939, 2013; hit rate 41% among 3,500;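 active means activation above the solvent-only control well mean plus 3 SD, averaged across control plates, cut at about 5.2% in these data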
An asterisk follows results filed as active; · = no result shown.

SMILES | SMARCA2 act | 697 NFkB inh | Gli-Sufu antag | Jurkat NFkB inh | esBAF inh | SMARCA2 act conf | VP16 Luc act
c1c2c(cc3sc(N4CCCCC4)nc13)OCO2 | 4 | -137 | -131 | -94 | · | · | ·
COc1ccc(C2C(C(=O)N3CCN(c4ccccn4)CC3)CCC(=O)N2c2cc(OC)c(OC)c(OC)c2)cc1 (configuration not stated) | 8.0* | 16 | -1 | -9 | 5 | 0 | 2
Cc1cccc2nc(CSc3ccc(Cl)cc3)cn12 | 10* | -88 | -82 | -80 | 76* | 6 | 1
O=[N+]([O-])c1cnc(Sc2ccncn2)s1 | 12* | 9 | 5 | 28 | · | -15 | 5.5*
CCOC(=O)c1cccc(NC(=S)NCc2ccc(C)cc2)c1 | 8.0* | 3 | 3 | 5 | 3 | 2 | 1
Oc1ccccc1CNc1cnc2ccccc2c1 | 11* | -111 | 5 | -78 | 54* | 9.5* | 8.8*
O=C(NCCC1=CCCCC1)c1coc(=O)c(Br)c1 | 20* | -69 | 16 | 19 | -2 | -1 | 5.5*
COc1ncccc1-c1nnn(-c2ccc(Cl)nc2)n1 | 5 | -17 | -31 | -4 | 19 | · | ·
O=C(c1ccc2c3n(nc2c1)-c1ccccc1CO3)N1CCCCC1 | 8 | -135 | -67 | -123 | 5 | · | ·
C[C@H]1CCCCO[C@@H](CN(C)Cc2ccc3c(c2)OCO3)[C@@H](C)CN([C@@H](C)CO)C(=O)c2cc(NS(=O)(=O)c3ccc(Cl)cc3)ccc2O1 | · | · | · | · | -1 | · | ·
N#C/C(=C\C=C\c1ccccc1)c1nc(-c2ccc3c(c2)OCO3)cs1 | 9.8* | 22 | -1 | 4 | · | 1 | -1
CCc1nnc2n1N=C(c1ccc(Br)cc1)CS2 | -1 | 28 | 1 | 27 | -2 | · | ·
Cc1ccc(O)c(NC(=O)c2ccco2)c1 | 3 | -80 | -7 | -14 | 18 | · | ·
Cc1cc2cc3c(cc2nc1SCC(=O)N1CCOCC1)OCO3 | 8.4* | 3 | 5 | 2 | 10 | 1 | -1
O=C(Nc1ccc(S(=O)(=O)N2CCOCC2)cc1)c1ccc(F)cc1 | -3 | 5 | 10 | -5 | -7 | · | ·
COc1cccc2c1CCc1c-2nc2ccccc2c1C(=O)O | 11* | -56 | 10 | 0 | · | 8.2* | 5.9*
Cc1noc(C)c1NC(=O)NCC[C@H]1CC[C@H](NC(=O)c2ccccc2)[C@H](CO)O1 | · | · | · | · | -1 | · | ·
COc1ccccc1-c1nc(=S)c(C(C)=O)c(C)[nH]1 | 12* | 22 | -1 | 1 | · | -1 | 2
Nc1c(-c2ccccc2)cnc2ncnn12 | 3 | 1 | 3 | -6 | 8 | · | ·
COc1ccc(/C=N/NC(=O)C2COc3ccccc3O2)cc1OC (configuration not stated) | 1 | 4 | -8 | 1 | · | · | ·
C[C@@H]1CN([C@@H](C)CO)C(=O)Cc2cc(NC(=O)Cc3cn(C)c4ccccc34)ccc2O[C@@H]1CN(C)Cc1ccncc1 | · | · | · | · | 6 | · | ·
Cc1cccn2c(=O)c(/C=C(\C#N)C(=O)NCc3ccco3)c(N3CCOCC3)nc12 | 11* | 19 | 6 | 7 | · | 1 | 1
O=c1c2c3c(sc2nc(NCCO)n1CCc1ccccc1)CCCCC3 | 3 | -4 | 4 | 30 | 1 | · | ·
CCCCN1C(=O)C(CC(=O)NCCCN(C)C)CC(C(=O)N(C(C)C)C(C)C)=C1C (configuration not stated) | 13* | · | · | · | · | 8 | 0
CC(C(=O)N1CCN(C(=O)c2ccco2)CC1)n1sc2ccccc2c1=O (configuration not stated) | 0 | 3 | -21 | -19 | 3 | · | ·
O=C1CCc2cc(Br)ccc2O1 | 8.7* | · | 5 | · | -6 | -2 | 1
CCCCNC(=O)CCC(=O)NNc1nc2ccccc2c2nc(-c3ccccc3)nn12 | 1 | 15 | -7 | 5 | · | · | ·
